# In the antibiotic and cytotoxicity screens of Wong et al. (2023):
# About 3,300 (8.5%) of roughly 39,000 compounds were called active. Many of the other results were omitted from the sample, so actives are more common in it than they were.
# Test system: HepG2
# Test: cytotoxicity call (relative viability < 0.9)
# Conditions: 10 µM
row,SMILES,cytotoxicity call
1,C[C@H](CO)N1C[C@H](C)[C@H](CN(C)CC2CCCCC2)OCCCC[C@H](C)Oc2ccc(NC(=O)Nc3ccccc3)cc2C1=O,active
2,C[C@@H]1CN([C@@H](C)CO)S(=O)(=O)c2ccc(C#Cc3ccncc3)cc2O[C@@H]1CN(C)C(=O)C1CCOCC1,active
3,C[C@@H]1CCCCO[C@@H](CN(C)C(=O)CCCN(C)C)[C@@H](C)CN([C@H](C)CO)C(=O)c2cc(N(C)C)ccc2O1,inactive
4,C[C@@H]1CCCCO[C@@H](CN(C)C(=O)CCC(F)(F)F)[C@H](C)CN([C@H](C)CO)C(=O)c2cc(NC(=O)C3CCCCC3)ccc2O1,inactive
5,C[C@@H]1CCCCO[C@H](CN(C)C(=O)Nc2ccc(F)cc2)[C@H](C)CN([C@H](C)CO)C(=O)c2cc(NC(=O)Cc3ccccc3)ccc2O1,inactive
6,C[C@H]1CN([C@@H](C)CO)C(=O)c2cc(NC(=O)Nc3ccc(F)cc3)ccc2O[C@H]1CN(C)Cc1ccc(C(F)(F)F)cc1,inactive
7,CC(C)CC#Cc1ccc2c(c1)O[C@@H](CN(C)S(=O)(=O)c1ccc(F)cc1)[C@@H](C)CN([C@H](C)CO)S2(=O)=O,inactive
8,C[C@@H]1CCCCO[C@@H](CN(C)S(C)(=O)=O)[C@H](C)CN([C@H](C)CO)C(=O)c2cc(NS(=O)(=O)c3cn(C)cn3)ccc2O1,inactive
9,Cc1ccc(S(=O)(=O)Nc2ccc3c(c2)C(=O)N([C@H](C)CO)C[C@H](C)[C@@H](CN(C)S(=O)(=O)c2ccc(C)cc2)OCCCC[C@H](C)O3)cc1,inactive
10,COC(=O)c1c(CC[C@@H](CO)NC(=O)N[C@H](Cc2ccccc2)Cn2cc(-c3ccccc3N)nn2)oc(C(C)=O)c1C(=O)OC,inactive
11,COC(=O)CCCCCCC(=O)Nc1ccc([C@H]2O[C@H](CSc3nc(-c4ccccc4)c(-c4ccccc4)o3)C[C@H](c3ccc(NC(=O)CCCCCCC(=O)OC)cc3)O2)cc1,inactive
12,CC(C)(C)[S@](=O)N1Cc2cc(C(=O)NCc3ccncc3)nc(-c3cccc(-c4ccc(C#N)cc4)c3)c2[C@@H]1CCO,inactive
13,CCO[C@@H]1OC(C(=O)N2CCN(Cc3ccccc3)CC2)=C[C@H](c2ccc(C(F)(F)F)cc2)[C@H]1CCCOC(=O)NCCCCCC(=O)NO,inactive
14,C[C@@H]1CN([C@@H](C)CO)C(=O)Cc2cc(NC(=O)CCC(F)(F)F)ccc2O[C@H]1CN(C)Cc1ccc(Cl)c(Cl)c1,active
15,C[C@@H]1CN([C@@H](C)CO)C(=O)Cc2cc(NC(=O)c3ccncc3)ccc2O[C@@H]1CN(C)Cc1ccncc1,inactive
16,O=C(Nc1ccc(C(F)(F)F)cc1)Nc1cccc(Cl)c1,active
17,CO[C@H]1CN(C)C(=O)c2cc(NS(C)(=O)=O)ccc2OC[C@H](C)N(S(C)(=O)=O)C[C@@H]1C,inactive
18,C[C@@H]1CN([C@H](C)CO)C(=O)Cc2cc(NC(=O)c3ccncc3)ccc2O[C@H]1CN(C)S(=O)(=O)c1cn(C)cn1,inactive
19,O=C(NCC(F)(F)F)[C@H]1[C@H](CO)[C@H]2Cn3c(cccc3=O)[C@H]2N1C(=O)C1CCC1,inactive
20,COc1ccc(NC(=O)Nc2ccc3c(c2)C(=O)N([C@H](C)CO)C[C@@H](C)[C@H](CN(C)CC2CCCCC2)O3)cc1,inactive
21,C[C@H](CO)N1C[C@H](C)[C@@H](CN(C)S(=O)(=O)c2cn(C)cn2)Oc2ccc(NC(=O)CCN3CCOCC3)cc2C1=O,inactive
22,N=C(N)c1ccc2nc(-c3cc(CC(=O)N[C@@H](CC(=O)O)C(=O)O)cc(-c4cc(S(N)(=O)=O)ccc4O)c3O)[nH]c2c1,inactive

row,SMILES,cytotoxicity call
1,C=CC1=C(C(=O)O)N2C(=O)C(NC(=O)C(=NO)c3csc(N)n3)C2SC1 (stereo unspecified),inactive
2,C=CCC[C@@H](Cc1ccc(F)cc1)C(=O)OC[C@H]1CCCN1C(=O)[C@@H](CC=C)CC(=O)N(CCO)Cc1ccccc1,inactive
3,C[C@H](CO)N1C[C@H](C)[C@H](CN(C)Cc2ccc(Oc3ccccc3)cc2)Oc2ccc(NC(=O)Cc3cn(C)c4ccccc34)cc2CC1=O,active
4,O=C(NCCCN1CCOCC1)c1ccc(Cl)cc1,inactive
5,Cc1noc(C)c1S(=O)(=O)N(C)C[C@H]1OCCCC[C@@H](C)Oc2ccc(NC(=O)Nc3ccc(C(F)(F)F)cc3)cc2C(=O)N([C@@H](C)CO)C[C@@H]1C,inactive
6,COC1=C(OC)C(=O)C(CC=C(C)CCC=C(C)CCC=C(C)CCC=C(C)CCC=C(C)CCC=C(C)CCC=C(C)CCC=C(C)CCC=C(C)CCC=C(C)C)=C(C)C1=O,inactive
7,C[C@@H]1CN([C@H](C)CO)S(=O)(=O)c2ccc(-c3cncnc3)cc2O[C@H]1CN(C)C(=O)NC1CCCC1,inactive
8,C[C@@H]1CN([C@@H](C)CO)C(=O)c2cc(NC(=O)C3CCCCC3)ccc2O[C@@H](C)CCCCO[C@@H]1CN(C)Cc1ccc(C(F)(F)F)cc1,inactive
9,C[C@@H]1CCCCO[C@H](CN(C)CC2CC2)[C@H](C)CN([C@@H](C)CO)C(=O)c2cc(NS(=O)(=O)c3cn(C)cn3)ccc2O1,inactive
10,CN(C)C(=O)c1ccc(-c2cccc(-c3nc(C(=O)NCc4ccccc4)cc4c3[C@@H](CCO)N([S@@](=O)C(C)(C)C)C4)c2)cc1,inactive
11,C[C@@H]1CCCCO[C@@H](CN(C)Cc2ccc(C(F)(F)F)cc2)[C@H](C)CN([C@@H](C)CO)C(=O)c2cc(NC(=O)CCC(F)(F)F)ccc2O1,active
12,COCC(=O)N(C)C[C@H]1Oc2cc(-c3ccc(C#N)cc3)ccc2S(=O)(=O)N([C@@H](C)CO)C[C@H]1C,inactive
13,Cc1ccc2c(=O)c3ccccc3n(CCCN)c2c1C,active
14,C[C@H]1CN([C@@H](C)CO)C(=O)Cc2cc(NC(=O)Nc3ccc(C(F)(F)F)cc3)ccc2O[C@H]1CN(C)Cc1ccc(Oc2ccccc2)cc1,active
15,C[C@@H]1CN([C@H](C)CO)C(=O)c2cc(NS(=O)(=O)c3cccs3)ccc2O[C@H]1CN(C)S(=O)(=O)c1ccc(F)cc1,inactive
16,C[C@H]1CN([C@@H](C)CO)C(=O)c2c(c3ccccc3n2C)-c2ccccc2CO[C@@H]1CN(C)Cc1ccc(Cl)c(Cl)c1,inactive
17,COc1ccc(S(=O)(=O)Nc2ccc3c(c2)C(=O)N([C@H](C)CO)C[C@@H](C)[C@@H](CN(C)C(=O)Nc2ccccc2)OCCCC[C@@H](C)O3)cc1,inactive
18,COc1ccc(S(=O)(=O)N[C@@H]2CC[C@@H](CC(=O)N3CCN(c4ccccc4)CC3)O[C@@H]2CO)cc1,inactive
19,C[C@H]1CN([C@@H](C)CO)C(=O)c2cccc(NC(=O)Nc3ccc(C(F)(F)F)cc3)c2O[C@H]1CN(C)C(=O)NC1CCCCC1,inactive
20,O=C(C[C@H]1C[C@@H]2c3cc(NC(=O)Nc4ccc(C(F)(F)F)cc4)ccc3O[C@@H]2[C@H](CO)O1)NCc1ccc(Cl)cc1,inactive
21,CC(C)N1C[C@H](C)[C@@H](CN(C)Cc2ccc(Oc3ccccc3)cc2)Oc2c(NC(=O)c3ccccc3)cccc2C1=O,active
22,C[C@@H]1CN([C@H](C)CO)C(=O)Cc2cc(NC(=O)CCC(F)(F)F)ccc2O[C@H]1CN(C)Cc1ccc(C(=O)Nc2ccccc2N)cc1,inactive

row,SMILES,cytotoxicity call
1,COc1ccc(NC(=O)Nc2ccc3c(c2)C(=O)N([C@@H](C)CO)C[C@@H](C)[C@@H](CN(C)Cc2ccc(-c4ccccc4)cc2)O3)cc1,active
2,CC[C@H]1OC(=O)[C@H](C)[C@@H](O[C@H]2C[C@@](C)(OC)[C@@H](O)[C@H](C)O2)[C@H](C)[C@@H](O[C@@H]2O[C@H](C)C[C@H](N(C)C)[C@H]2O)[C@](C)(O)C[C@@H](C)[C@@H]2N[C@@H](COCCOC)O[C@H]([C@H]2C)[C@]1(C)O,inactive
3,COc1ccc(CN(C)C[C@@H]2OCCCC[C@H](C)Oc3ccc(NC(=O)Nc4ccc(OC)cc4)cc3C(=O)N([C@H](C)CO)C[C@@H]2C)cc1,inactive
4,CCc1nc2ccc(C(=O)NCCOc3ccc(OC)cc3)cn2c1N(CC)Cc1cccc(Br)c1,inactive
5,O=C(C[C@@H]1C[C@H]2c3cc(NC(=O)NC4CCCC4)ccc3O[C@H]2[C@H](CO)O1)NCCN1CCCCC1,inactive
6,CNC(=O)[C@H]1O[C@H](n2cnc3c(NCc4cccc(I)c4)nc(Cl)nc32)[C@@H](O)[C@@H]1O,inactive
7,C[C@@H]1CN([C@@H](C)CO)C(=O)c2cc(NC(=O)Nc3ccc4c(c3)OCO4)ccc2O[C@@H](C)CCCCO[C@@H]1CN(C)Cc1ccc2c(c1)OCO2,inactive
8,C[C@H]1CN([C@@H](C)CO)C(=O)Cc2cc(NS(=O)(=O)c3cn(C)cn3)ccc2O[C@@H]1CN(C)CC1CCCCC1,inactive
9,O=Cc1ccc[nH]1,inactive
10,C[C@@H]1CCCCO[C@H](CN(C)C(=O)C2CCCCC2)[C@H](C)CN([C@@H](C)CO)C(=O)c2cc(NC(=O)NC3CCCCC3)ccc2O1,active
11,C[C@@H]1CN([C@@H](C)CO)C(=O)c2cccc(NC(=O)c3ccc(-c4nccs4)cc3)c2O[C@@H]1CN(C)C(=O)Nc1ccc(C(F)(F)F)cc1,active
12,COc1ccc(CN(C)C[C@H]2OCCCC[C@H](C)Oc3ccc(NC(=O)Nc4ccc(F)cc4)cc3C(=O)N([C@H](C)CO)C[C@H]2C)cc1,active
13,C[C@H]1CCCCO[C@@H](CN(C)C(=O)C2CCCCC2)[C@@H](C)CN([C@@H](C)CO)C(=O)c2cc(NC(=O)Nc3ccccc3)ccc2O1,inactive
14,O=C(C[C@@H]1C[C@@H]2c3cc(NC(=O)c4ccc5c(c4)OCO5)ccc3O[C@@H]2[C@@H](CO)O1)NCc1ccc(Oc2ccccc2)cc1,inactive
15,NNC(=O)[C@@H](N)Cc1ccccc1,inactive
16,O=C(N[C@H]1CC[C@H](CCNS(=O)(=O)c2ccccc2)O[C@@H]1CO)c1cnccn1,inactive
17,C[C@@H]1CN([C@H](C)CO)C(=O)c2cccc(NC(=O)c3cnccn3)c2O[C@@H]1CN(C)S(=O)(=O)c1ccc(Cl)cc1,inactive
18,CC(C)NC(=O)N(C)C[C@H]1Oc2ccc(NC(=O)Nc3ccc4c(c3)OCO4)cc2C(=O)N([C@@H](C)CO)C[C@H]1C,inactive
19,C[C@@H]1CCCCO[C@@H](CN(C)S(=O)(=O)c2ccc(Cl)cc2)[C@@H](C)CN([C@H](C)CO)C(=O)c2cc(NC(=O)CCCCCC(=O)Nc3ccccc3N)ccc2O1,inactive
20,C[C@H](CO)N1C[C@H](C)[C@@H](CN(C)Cc2ccc(C(=O)O)cc2)Oc2ccc(NS(=O)(=O)c3cn(C)cn3)cc2CC1=O,inactive
21,CCc1nc2ccc(C(=O)Nc3cc(-c4ccccc4)ccc3OC)cn2c1N(CCN(C)C)CC1CC1,active
22,CO[C@H]1CN(C)C(=O)c2ccc(NC(=O)Nc3cccc(Cl)c3)cc2OC[C@@H](C)N(C(=O)Nc2c(C)noc2C)C[C@H]1C,inactive
